Bioassay records deposited in PubChem by The Scripps Research Institute Molecular Screening Center.
TEAD-YAP block = TEAD-YAP interaction inhibition. inhibition, % at 9.12 µM. 640,000 tested, 1.4% active. HEK-TIYL cells, TEAD-Gal4/YAP UAS-luciferase luminescence. AID 1259422; in the data active means inhibition above about 32%;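 further: 0% = median of test compound wells and 100% = reference inhibitor wells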
FBW7 activator = activators of human E3 ligase FBW7 | AlphaScreen FBW7–phospho-cyclin E peptide binding, activator screen | AID 1259310 | 650,000 tested, 0.13% active | normalized activity (activation), % at 26.1 µM | Q969H0; in the data active means normalized activity above about 1.9%;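 further: purified mutant Fbw7 with reduced substrate affinity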
GPR151 activ = activators of human GPR151; Q8TDV0; PathHunter beta-arrestin GPR151 cells, luminescence; activation, % at 11.2 µM; 650,000 tested, 1% active; in the data active means activation above about 4.9%;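 further: 0% = median of compound wells and 100% = cells with positive control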
MITF primary = inhibitors of human MITF. AlphaScreen MITF homodimerization, bead proximity signal. inhibition, % at 2.6 µM. 650,000 tested, 0.91% active; in the data active means inhibition above about 50%;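 further: 0% = vehicle wells with protein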
Target sequence (O75030 whole entry, looked up): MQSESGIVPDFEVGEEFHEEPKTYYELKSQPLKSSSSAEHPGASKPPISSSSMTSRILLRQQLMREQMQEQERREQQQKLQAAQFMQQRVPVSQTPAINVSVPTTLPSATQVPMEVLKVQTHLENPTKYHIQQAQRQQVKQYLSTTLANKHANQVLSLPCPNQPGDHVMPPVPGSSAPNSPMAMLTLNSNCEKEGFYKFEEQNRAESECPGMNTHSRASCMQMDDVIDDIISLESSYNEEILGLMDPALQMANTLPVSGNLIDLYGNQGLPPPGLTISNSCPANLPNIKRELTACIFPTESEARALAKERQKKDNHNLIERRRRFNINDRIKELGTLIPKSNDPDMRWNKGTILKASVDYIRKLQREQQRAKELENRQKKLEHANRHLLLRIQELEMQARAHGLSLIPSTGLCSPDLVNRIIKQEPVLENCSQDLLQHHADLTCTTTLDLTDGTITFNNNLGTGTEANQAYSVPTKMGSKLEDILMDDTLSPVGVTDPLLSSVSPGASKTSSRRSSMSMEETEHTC
Starred values were filed as active, the others as inactive; ! = not confirmed by another sample. Most compounds without a hit are left out; they make up all but 3.5% or so of the library.

SMILES	TEAD-YAP block	FBW7 activator	GPR151 activ	MITF primary
CC(=O)Nc1cccc(NC(=O)c2cc3c(=O)oc4ccccc4c3s2)c1	13	0	2	6
O=c1c2ccccc2ncn1-c1ccc([N+](=O)[O-])cc1[N+](=O)[O-]	49*	0	-1	13
Oc1ccc(O)c(CN2CCCCCC2)c1	-2	-1	-1	82*
CC(C)(C)NC(=O)N1CCC(c2nnc(-c3ccco3)o2)CC1	-6	0	0	-2
Cc1nc(SCC(=O)Nc2ccc([N+](=O)[O-])cc2)c2c(=O)n(C)c(=O)n(C)c2n1	14	0	1	4
Cc1c(NC(=O)c2cc(-c3ccccc3)nc3ccccc23)c(=O)n(-c2ccccc2)n1C	33*	0	0	-3
Cc1ccc2c(c1)N(CCCC(=O)Nc1ccc(Br)c(C)c1)C(=O)CO2	0	0	-1	11
Cc1ccc(NC(=O)/C(C#N)=C/c2ccccc2O)cc1	49*	0	2	-16
CCn1c(=C2C(=O)NC(=O)NC2=O)c2cccc3cccc1c32	15	-1	-1	61*
COC(=O)c1ccoc1COc1ccc(C=O)cc1OC	11	0	-1	-5
OCCCNc1cc(-c2cccc(C(F)(F)F)c2)nc(-c2ccccn2)n1	33*	0	2	18
COCCn1c(C)cc(C(=O)COC(=O)c2ccccc2Nc2ccccc2)c1C	75*	0	-1	13
COc1ccc(CNC(=O)C2CC(c3ccccc3F)=NO2)cc1 (stereo not drawn)	0	0	0	-11
CS(=O)(=O)N(CC(N)=O)c1ccc(Cl)cc1Cl	4	1	-2	9
O=C(Nc1cc(C(=O)Nc2ccc(S(=O)(=O)O)cc2S(=O)(=O)O)cc(C(=O)Nc2ccc(S(=O)(=O)O)cc2S(=O)(=O)O)c1)Nc1cc(C(=O)Nc2ccc(S(=O)(=O)O)cc2S(=O)(=O)O)cc(C(=O)Nc2ccc(S(=O)(=O)O)cc2S(=O)(=O)O)c1	-9	0	-2	24
CCOc1ccc(N/C=C/C(=O)c2ccccc2)c([N+](=O)[O-])c1	60*	0	-6	17
CC(=O)N1CCc2c(sc(NC(=O)c3ccc(Br)cc3)c2C#N)C1	41*	0	3	-2
CC(C)C(NC(=O)OC(C)(C)C)C(=O)N1CCCC1C(N)=O (stereo not drawn)	9	2.0*	-1	9
Cc1cc(/C=N/Nc2nc(N)ncc2[N+](=O)[O-])c(C)n1-c1ccccc1F	63*	0	-7	14
O=C(Cc1cn(-c2ccc(N3CCN(c4ccccn4)CC3)nn2)c2ccccc12)NCCN1CCOCC1	-35	0	0	-1
CCOc1ccc(C(=O)CC2(O)C(=O)Nc3ccc(C)cc32)cc1 (stereo not drawn)	-10	0	0	-95
CCOC(=O)C1=NN(C(=O)Cc2ccccc2)C(O)(C(C)(C)C)C1 (stereo not drawn)	13	0	0	-6
CC(C)Oc1ccc(C(=O)Nc2cccc(F)c2)cc1	43*	1	-7	15
CCOc1cccc2c1OC(c1ccc(OC)cc1)N1N=C(c3ccc(C)o3)CC21 (stereo not drawn)	-12	0	-2	-4
Cc1nnc(SCC(=O)Nc2ccc3ccccc3c2)s1	10	2.0*	-1	15
SMILES	TEAD-YAP block	FBW7 activator	GPR151 activ	MITF primary
Cc1cc(C(=O)CSc2nnc3ccccn23)c(C)n1C1CCCCC1	60*	0	-2	8
O=C(NN=C1CCCC1)c1n[nH]c2c1CCCC2	42*	0	1	-1
CCCCn1c(SCc2cccc([N+](=O)[O-])c2)nc2ccsc2c1=O	2	0	1	-15
O=C(O)CCCN=C1NC(=O)/C(=C/c2ccccc2C(F)(F)F)S1	8	0	1	1
CCn1ccc2ccc(OC)cc2c1=O	-10	2.1*	-1	16
Cc1cc(OC(C)C(=O)N(Cc2ccco2)C2CCS(=O)(=O)C2)ccc1Cl (stereo not drawn)	8	0	-1	7
Cc1c(C(=O)N2CCN(Cc3ccccc3)CC2)sc2ncnc(N3CCN(c4ccccn4)CC3)c12	37*	0	3	-10
CCN1/C(=C/c2cc[n+](-c3ccc(Cl)cc3)cc2)C=Cc2ccccc21	91*	-1	1	28
CC(C)(C)c1ccc(OCCCN2C(=O)C(=O)c3ccccc32)cc1	6	0	-1	12
c1ccc2[nH]c(CNc3nc(Nc4ccc(-n5ccnc5)cc4)nc4c3ncn4-c3ccsc3)nc2c1	65*	0	-2	3
COc1cc2nc(N(C)C)nc(N)c2cc1OC	61*	0	0	17
CCOC(=O)CS(=O)(=O)c1ccc(C(=O)N2CCN(c3cccc(C)c3)C(C)C2)cc1[N+](=O)[O-] (stereo not drawn)	52*	0	0	-7
Oc1c(C(c2ccccn2)N2CCN(c3ccccn3)CC2)ccc2cccnc12 (stereo not drawn)	-4	-2	-1	83*
Cc1sc(NC(=O)c2ccc(S(=O)(=O)N3CCCCC3C)cc2)c(C#N)c1C (stereo not drawn)	-7	0	0	-5
CN1CCN(C(=O)c2ccc(-c3cccc(C(=O)NCCOc4ccccc4)n3)cc2)CC1	0	1	1	3
CCn1c2ccccc2c2cc(NC(=O)c3cc(OC)cc(OC)c3)ccc21	52*	0	-1	13
Cc1cc(O)ccc1NC(=O)c1ccccc1	3	0	-1	-8
O=C(NCc1ccccc1)c1ccc(OCc2ccccc2)cc1	5	0	-1	-5
CN(C)c1ccc2nc3c(=O)[nH]c(=O)nc-3n(CC(O)C(O)C(O)CO)c2c1 (stereo not drawn)	19	0	-1	36
COc1cccc(/C=N/NC(=O)c2ccc(N(C)S(=O)(=O)c3ccccc3)cc2)c1O	80*	0	1	13
COc1ccc(-c2nc(N3CCN(C)CC3)[nH]c(=O)c2C#N)cc1	-2	0	-1	4
COC(=O)C1=CN(C(C)C)C=C(C(=O)OC)C1c1cccc(OC)c1	6	1	1	8
CCC(C)n1c(SCc2ccccc2C)nc2ccsc2c1=O (stereo not drawn)	47*	0	1	-24
COc1ccc(CCNc2cc(N3CCN(S(C)(=O)=O)CC3)ccc2[N+](=O)[O-])cc1OC	60*	0	2	18
Nc1ccc2oc(-c3ccc(F)cc3Cl)nc2c1	37*	0	-5	-2
SMILES	TEAD-YAP block	FBW7 activator	GPR151 activ	MITF primary
O=C1NC(=S)N(c2ccccc2)C(=O)/C1=C\c1ccc([N+](=O)[O-])o1	5	0	-1	80*
Cn1ncc(Cl)c1C(=O)Nc1ccc2nc(NC(=O)C3CCCCC3)sc2c1	57*	0	0	11
OCc1nc2ccccc2n1Cc1nnc(-c2cccs2)o1	1	0	0	-15
C[C@H](NC(=O)N1CCC2(CC1)NCCc1c2[nH]c2ccc(Cl)cc12)c1ccccc1	37*	0	0	6
COc1ccc(CCC(=O)N2CCC3(CC2)OCc2ccccc2O3)cc1OC	40*	0	-1	8
c1cncc(Nc2nc(NC3CC3)c3ncn(-c4ccsc4)c3n2)c1	11	0	2	5
O=C(NC1CC1)c1ccc(-c2ncc(C(=O)NCc3cccnc3)s2)cc1	30	0	0	12
COc1ccc(S(=O)(=O)NCC2CCCN(C3CCOCC3)C2)cc1 (stereo not drawn)	2	0	-1	0
COc1cccc(OC)c1-c1[nH]nc2nc(-c3ccc(CN)cc3)ccc12	-7	0	1	-14
